Compound activity as filed in PubChem.
TRPM1 prom inh: MITF TRPM1 promoter inhibition in SK-MEL-5 cells. SK-MEL-5 TRPM1 promoter luciferase, 24 h. inhibition, % at 12.5 µM. 330,000 compounds, 0.83% hits. AID 488899;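 active means mean inhibition across replicates of 60% or more, whatever share of single replicates reaches that level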
LMP1 NFkB inh: Epstein-Barr LMP1 NF-kappaB reporter inhibition | LMP1-induced NF-kappaB luciferase reporter cells, luminescence | 350,000 compounds, 0.69% hits | inhibition, % at 12.5 µM | AID 504558; in the data active means inhibition above about 41%
TROY signal inh: TROY signaling inhibition; Q293 LMP1-TROYcd NF-kB luciferase reporter, 4 h; inhibition, % at 10 µM; 360,000 compounds, 0.98% hits; AID 1347056;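 active means compounds whose plate-normalised and pattern-corrected inhibition of the luciferase reporter signal at the single screening dose is 50% or more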
TWEAK Fn14 block: TWEAK-Fn14 signaling inhibition; TWEAK-stimulated Fn14 reporter cells, luciferase luminescence, 8 h; inhibition, % at 10 µM; 360,000 compounds, 2% hits; in the data active means inhibition above about 50%
Shn3 3UTR inh: inhibitors of Schnurri-3 3'UTR reporter in osteoblasts. Clone20 osteoblast Shn3 3'UTR firefly luciferase, 24 h. inhibition, % at 12.5 µM. 360,000 compounds, 0.52% hits. AID 588674;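 active means mean inhibition of at least 75% with every replicate also reaching 75%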
Peg3 prom inh: Peg3 promoter activity inhibition | HeLa PEG-Prom luciferase reporter, luminescence, overnight | inhibition, % at 20 µM | 360,000 compounds, 1.7% hits | AID 588405;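 active means inhibition of at least 50% at 20 µM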
Hits are given with their value; 0 = inactive; ? = inconclusive; - = no result shown. The list is not random: actives were taken first. Their share in the collection is about 4.1%.

SMILES	TRPM1 prom inh	LMP1 NFkB inh	TROY signal inh	TWEAK Fn14 block	Shn3 3UTR inh	Peg3 prom inh
COc1cc(CNCCc2c[nH]c3ccccc23)ccc1OCc1ccccc1F	0	0	0	0	0	0
COc1ncnc2c1N[C@@](C)(O)c1c(F)c(F)c(F)c(F)c1S2	0	0	0	0	0	0
CCOc1ccc(N2C(=O)CC(Sc3nc4ccc(OCC)cc4s3)C2=O)cc1 (centres undefined)	0	0	0	0	0	0
Cc1cc(C(=O)CSc2nncs2)c(C)n1Cc1ccco1	0	0	0	0	0	0
CCCCCOC(=O)c1c(N)n(CCOC)c2nc3ccccc3nc12	61	0	0	0	0	0
O=[N+]([O-])c1cccc(/C=N/Nc2cc(N3CCOCC3)ncn2)c1	0	0	0	0	0	61.6
CC(=NNC(=S)N1CCCCC1)c1ccccn1	-	57	0	0	?	0
O=C(Nc1ccc(S(=O)(=O)N2CCOCC2)cc1)c1ccco1	0	0	0	0	0	0
C=CCN1CCN(C(=O)CCc2ccccc2)CC1	0	87	0	0	0	0
COc1cc(CNCCN2CCOCC2)ccc1OCc1ccc(Cl)cc1	0	0	0	0	0	0
O=C(Nc1nc(-c2ccc(S(=O)(=O)N3CCCCCC3)cc2)cs1)c1cccs1	0	0	0	0	0	0
c1nc(N2CCOCC2)c2c3c(sc2n1)CCCC3	0	0	0	0	0	0
CC(=O)c1c(O)cc(O)c(C(C)=O)c1O	0	0	59.0	0	0	0
Cn1c(SCC(=O)NC(=O)Nc2ccccc2)nnc1-c1ccncc1	-	-	0	0	0	0
Cc1c(C(=O)N2CCN(c3ccccc3)CC2)sc2ncnc(N3CCN(c4ccccn4)CC3)c12	0	0	0	0	0	56.1
COc1cc(/C=C(\C#N)c2ccccn2)ccc1OCc1ccccc1Cl	0	70	0	0	0	0
COC(=O)[C@]12CCCCC=C1N(Cc1ccco1)C(=O)[C@H](CC(=O)NCCC(C)C)C2	-	-	0	0	-	-
O=C(c1ccccc1)c1c[nH]c(C(=O)C(Cl)(Cl)Cl)c1	0	0	0	0	0	0
O=C(O)/C(=C\c1ccc(Cl)c([N+](=O)[O-])c1)c1ccc(S(=O)(=O)N2CCCC2)s1	0	0	0	0	0	0
O=C1CC(c2ccccc2)=NN1c1nc(-c2ccccc2)cs1	0	0	0	0	0	0
CCOCCCNC(=O)C1CCN(C(=O)N(C)C)CC1	0	0	0	0	0	0
Cc1cc(=O)[nH]c(S/C=C/c2ccccc2)n1	0	0	0	0	0	0
COc1ccc(CN2CCOCC2)cc1OC	0	0	-	99	0	0
O=C(CC(Nc1cccc(Cl)c1Cl)C(=O)O)c1ccccc1 (centres undefined)	0	0	0	0	0	0
CCCCn1nnnc1C(c1cc2ccccc2o1)N(C)CCc1ccccc1 (centres undefined)	-	-	0	0	-	-
SMILES	TRPM1 prom inh	LMP1 NFkB inh	TROY signal inh	TWEAK Fn14 block	Shn3 3UTR inh	Peg3 prom inh
CN1CCN(c2ccc(NC(=S)NC(=O)c3cccc4c(Br)cccc34)cc2)CC1	0	0	0	0	0	0
CCCOc1cccc(-c2cc(C(=O)N/N=C/c3cccnc3)c3ccccc3n2)c1	0	-	0	0	0	0
COc1cccc(CNCCc2c[nH]c3ccccc23)c1OCc1ccccc1	94	0	0	0	?	105
COc1cc(NC(=S)N2CCCC(CO)C2)cc(OC)c1 (centres undefined)	0	0	0	62	0	0
O=C(Nc1ccc2c(c1)OCCO2)c1cccc2nc3ccccc3nc12	73	0	0	0	0	0
N#Cc1c(NC(=O)c2ccccc2Cl)n(Cc2ccccc2)c2nc3ccccc3nc12	0	0	65	86	0	0
C=CCSc1nc2ccccc2n1C(=O)/C=C/c1ccc(OC)c(OC)c1	0	0	0	98	98	104
COc1cccc(N2CCN(C(=O)CC(C)(C)CC3=NS(=O)(=O)c4ccccc4N3)CC2)c1	0	0	0	0	0	0
COc1ccccc1COCC(O)CNCCc1ccc(C(F)(F)F)cc1 (centres undefined)	0	0	0	0	0	0
O=C(c1cc(COc2ccc3c(c2)CCCC3)on1)N1CCCC1	0	73	0	0	0	0
CCCCCn1c(N)c(-c2nc3ccccc3s2)c2c([N+](=O)[O-])nn(CC)c(=O)c21	0	0	0	83	0	0
CC(C)CC(NC(=O)OCc1ccccc1)C(=O)NC(Cc1ccccc1)C(=O)CCl (centres undefined)	114	0	0	0	0	93
Cc1[nH]c2ccccc2c1C(=O)C(C)OC(=O)c1ccccc1NCCO (centres undefined)	0	0	0	53	0	0
Cc1c(Cl)cccc1NC(=O)CC(C(=O)O)C1CCCO1 (centres undefined)	0	0	0	0	0	0
Fc1ccccc1N=C1NN=C(c2ccccc2)CS1	0	0	0	67	0	0
C[C@@H]1CN([C@@H](C)CO)C(=O)Cc2cc(NC(=O)Nc3ccc(F)cc3)ccc2O[C@@H]1CN(C)Cc1ccc(Cl)c(Cl)c1	0	0	0	60	0	85
Cc1ccc2nc(-c3ccc(NC(=O)COC(=O)c4ccc(Br)o4)cc3)sc2c1	0	0	0	59	0	0
FC(F)(F)c1cc(N2CCNCC2)c2ccccc2n1	0	0	0	0	0	0
CC(C)=CC(O)C/C(C)=C/COc1ccc2ccc(=O)oc2c1 (centres undefined)	0	0	0	83	0	94
Cc1ccc2nc(-c3ccc(NC(=O)COC(=O)c4cncc(Br)c4)cc3)sc2c1	0	0	0	0	0	0
CC1=NN(c2nc(-c3ccccc3)cs2)C(=O)C1	0	0	54.6	66.1	0	0
Cc1ccc(NNC(=O)C(O)(c2cccc(C(F)(F)F)c2)c2cccc(C(F)(F)F)c2)cc1	0	0	0	0	0	67.0
COc1ccc(C(=O)/C=C/C(=O)N(CC(=O)NC2CCCCC2)Cc2ccccc2)c(O)c1	100	0	0	0	95	109
CN(C(=O)COC(=O)c1ccc(C(C)(C)C)cc1)C1CCS(=O)(=O)C1 (centres undefined)	0	0	0	0	0	0
CCOc1ccc(/C=N/OCC(=O)NCc2ccco2)cc1	0	0	0	0	0	0
SMILES	TRPM1 prom inh	LMP1 NFkB inh	TROY signal inh	TWEAK Fn14 block	Shn3 3UTR inh	Peg3 prom inh
CCOC(=O)C1C(=O)CC(C)(O)C(C(=O)OCC)C1c1ccc(NC(C)=O)cc1 (centres undefined)	0	0	0	0	0	0
C[C@@H]1CN([C@@H](C)CO)C(=O)CCCn2nncc2CO[C@H]1CN(C)S(=O)(=O)c1cccc(F)c1	-	0	0	0	0	0
Cc1ccc(S(=O)(=O)N(CC(=O)Nc2cccc([N+](=O)[O-])c2)C(=O)N2CCN(C)CC2)cc1	0	0	0	0	0	0
CCOC(=O)CSc1c(-c2ccc(Cl)cc2)[nH]c2ccccc12	0	0	0	0	0	0
Cc1c(C(=O)NCc2ccc(C(F)(F)F)cc2)sc(=O)n1Cc1ccc(S(=O)(=O)N(C)C)cc1	-	-	0	57	0	0
CC1CC(=O)C2=C(C1)Nc1ccccc1SC2c1ccc(F)cc1 (centres undefined)	0	0	67	0	0	0
CC(C)(C)CC(=O)O/N=C(\N)c1ccccn1	0	0	0	60.5	0	0
Cc1cc(C)c(NC(=O)C2CCCN2C(=O)NC2CCCCC2)c(C)c1 (centres undefined)	0	0	0	0	0	0
COC(=O)C(Cc1ccccc1)NC(=O)C(CC(C)C)NC(=O)OC(C)(C)C (centres undefined)	0	0	0	0	0	0
CCc1ccc(NC(=O)c2cnc(N3CCN(c4ccccn4)CC3)c3ccccc23)cc1	0	0	60	101	0	65
